Our source for the inhibition values is ChEMBL document CHEMBL1961873, “Compounds: GSK PKIS; Assays: Nanosyn kinase panel” (2012).

Assay [1] concerns the target Sphingosine kinase 1 (Homo sapiens) (UniProt Q9NYA1). The note with it: at 1 µM.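 Also: mean SPHK1 inhibition value reported from the GSK PKIS kinase panel screen.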
For assay [2], the target named is T1, Sphingosine kinase 2 (Homo sapiens) (UniProt Q9NRA0).
T1 sequence (whole entry): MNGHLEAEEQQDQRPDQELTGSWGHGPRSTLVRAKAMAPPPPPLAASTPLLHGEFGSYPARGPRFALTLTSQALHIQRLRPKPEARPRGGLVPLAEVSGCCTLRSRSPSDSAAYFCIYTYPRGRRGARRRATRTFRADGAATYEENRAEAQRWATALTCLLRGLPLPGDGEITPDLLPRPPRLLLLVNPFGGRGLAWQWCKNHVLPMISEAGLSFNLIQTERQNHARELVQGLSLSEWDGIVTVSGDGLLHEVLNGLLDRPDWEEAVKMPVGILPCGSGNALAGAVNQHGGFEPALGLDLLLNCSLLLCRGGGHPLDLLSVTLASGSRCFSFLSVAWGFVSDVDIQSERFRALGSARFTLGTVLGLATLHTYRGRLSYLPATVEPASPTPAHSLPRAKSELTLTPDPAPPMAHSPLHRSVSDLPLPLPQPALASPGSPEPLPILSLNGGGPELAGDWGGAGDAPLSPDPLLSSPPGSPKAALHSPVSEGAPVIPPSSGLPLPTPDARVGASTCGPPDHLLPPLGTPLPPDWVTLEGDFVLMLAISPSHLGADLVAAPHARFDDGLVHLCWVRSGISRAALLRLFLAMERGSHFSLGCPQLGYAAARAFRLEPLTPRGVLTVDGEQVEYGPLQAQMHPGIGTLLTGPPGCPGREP
The note with it: at 0.1 µM.

Assay [3] deals with T1, Sphingosine kinase 2 (Homo sapiens). The note with it: at 1 µM.
The target of assay [4] is Casein kinase II subunit alpha (Homo sapiens) (UniProt P68400). The note with it: at 0.1 µM.
Chain of Casein kinase II subunit alpha (Homo sapiens) (P68400 whole entry, looked up): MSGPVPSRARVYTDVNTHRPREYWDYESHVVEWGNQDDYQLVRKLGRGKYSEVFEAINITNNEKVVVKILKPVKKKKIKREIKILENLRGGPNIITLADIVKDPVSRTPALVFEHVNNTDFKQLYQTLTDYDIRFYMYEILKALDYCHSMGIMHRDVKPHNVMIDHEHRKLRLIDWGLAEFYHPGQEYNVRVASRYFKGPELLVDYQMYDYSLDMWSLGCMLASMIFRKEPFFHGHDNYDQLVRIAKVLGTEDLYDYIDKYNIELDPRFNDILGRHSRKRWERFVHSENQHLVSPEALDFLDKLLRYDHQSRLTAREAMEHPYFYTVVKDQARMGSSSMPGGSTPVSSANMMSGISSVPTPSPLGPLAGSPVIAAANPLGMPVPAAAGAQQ
Assay [5] shares this target. The note with it: at 1 µM.
Assay [6] concerns the target T2, Inhibitor of nuclear factor kappa-B kinase subunit alpha (Homo sapiens) (UniProt O15111).
T2 sequence (whole entry): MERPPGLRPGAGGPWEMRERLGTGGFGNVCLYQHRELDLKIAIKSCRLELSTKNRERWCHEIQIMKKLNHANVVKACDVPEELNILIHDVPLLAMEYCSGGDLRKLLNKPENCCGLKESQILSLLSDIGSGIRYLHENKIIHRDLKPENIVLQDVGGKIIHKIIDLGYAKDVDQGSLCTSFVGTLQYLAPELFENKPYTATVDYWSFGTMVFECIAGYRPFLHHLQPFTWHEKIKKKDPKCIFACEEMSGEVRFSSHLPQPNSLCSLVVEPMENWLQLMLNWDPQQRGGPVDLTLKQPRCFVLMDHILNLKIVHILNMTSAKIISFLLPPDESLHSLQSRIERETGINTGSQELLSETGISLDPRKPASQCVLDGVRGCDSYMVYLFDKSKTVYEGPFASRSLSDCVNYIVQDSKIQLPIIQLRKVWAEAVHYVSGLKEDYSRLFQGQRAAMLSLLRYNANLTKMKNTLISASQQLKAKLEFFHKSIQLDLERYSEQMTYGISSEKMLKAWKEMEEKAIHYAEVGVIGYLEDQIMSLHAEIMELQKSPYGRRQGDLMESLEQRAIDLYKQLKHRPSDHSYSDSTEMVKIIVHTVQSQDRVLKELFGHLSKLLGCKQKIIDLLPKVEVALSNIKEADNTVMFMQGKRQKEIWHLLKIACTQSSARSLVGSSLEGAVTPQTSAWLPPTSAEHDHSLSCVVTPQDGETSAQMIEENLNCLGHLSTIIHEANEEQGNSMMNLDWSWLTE
The note with it: at 0.1 µM.

The target of assay [7] is T2, Inhibitor of nuclear factor kappa-B kinase subunit alpha (Homo sapiens). The note with it: at 1 µM.
For assay [8], the target named is T3, Inhibitor of nuclear factor kappa-B kinase subunit beta (Homo sapiens) (UniProt O14920).
T3 sequence (whole entry): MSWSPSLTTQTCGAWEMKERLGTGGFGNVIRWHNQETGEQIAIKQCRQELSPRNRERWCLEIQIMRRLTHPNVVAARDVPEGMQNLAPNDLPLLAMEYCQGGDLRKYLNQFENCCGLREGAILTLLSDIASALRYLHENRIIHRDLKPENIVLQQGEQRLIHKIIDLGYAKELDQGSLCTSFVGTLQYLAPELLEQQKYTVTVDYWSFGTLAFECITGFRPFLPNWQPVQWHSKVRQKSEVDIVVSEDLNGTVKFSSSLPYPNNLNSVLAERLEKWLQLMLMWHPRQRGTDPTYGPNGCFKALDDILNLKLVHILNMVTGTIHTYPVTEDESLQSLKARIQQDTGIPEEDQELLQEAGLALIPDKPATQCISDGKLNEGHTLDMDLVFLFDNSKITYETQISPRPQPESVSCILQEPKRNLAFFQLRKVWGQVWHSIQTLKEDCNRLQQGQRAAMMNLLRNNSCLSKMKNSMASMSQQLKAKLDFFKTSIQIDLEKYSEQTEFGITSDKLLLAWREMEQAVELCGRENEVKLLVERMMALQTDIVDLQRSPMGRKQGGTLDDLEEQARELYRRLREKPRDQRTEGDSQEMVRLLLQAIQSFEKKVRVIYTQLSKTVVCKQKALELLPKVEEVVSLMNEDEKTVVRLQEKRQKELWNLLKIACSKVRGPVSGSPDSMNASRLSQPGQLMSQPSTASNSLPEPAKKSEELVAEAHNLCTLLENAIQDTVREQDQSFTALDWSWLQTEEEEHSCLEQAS
The note with it: at 0.1 µM.

Assay [9] deals with T3, Inhibitor of nuclear factor kappa-B kinase subunit beta (Homo sapiens). The note with it: at 1 µM.
The target of assay [10] is T4, Inhibitor of nuclear factor kappa-B kinase subunit epsilon (Homo sapiens) (UniProt Q14164).
T4 sequence (whole entry): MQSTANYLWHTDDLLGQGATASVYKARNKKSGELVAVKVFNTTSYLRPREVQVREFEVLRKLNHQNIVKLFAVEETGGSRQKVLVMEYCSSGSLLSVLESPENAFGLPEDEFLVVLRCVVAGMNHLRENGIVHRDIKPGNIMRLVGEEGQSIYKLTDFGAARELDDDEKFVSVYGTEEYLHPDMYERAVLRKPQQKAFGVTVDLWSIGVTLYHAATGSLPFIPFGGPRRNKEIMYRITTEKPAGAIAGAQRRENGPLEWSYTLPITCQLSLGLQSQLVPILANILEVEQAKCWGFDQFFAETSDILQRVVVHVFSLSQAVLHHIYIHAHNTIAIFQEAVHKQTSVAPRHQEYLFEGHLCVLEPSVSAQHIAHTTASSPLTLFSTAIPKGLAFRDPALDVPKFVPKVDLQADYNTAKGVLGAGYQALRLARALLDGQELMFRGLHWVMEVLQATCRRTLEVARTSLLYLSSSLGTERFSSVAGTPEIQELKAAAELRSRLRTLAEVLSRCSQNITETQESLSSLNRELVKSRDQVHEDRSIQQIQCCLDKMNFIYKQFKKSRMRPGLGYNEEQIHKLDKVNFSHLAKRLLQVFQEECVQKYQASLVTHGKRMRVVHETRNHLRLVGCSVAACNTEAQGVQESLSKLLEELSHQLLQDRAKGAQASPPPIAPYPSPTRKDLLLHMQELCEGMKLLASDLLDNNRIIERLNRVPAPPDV
The note with it: at 0.1 µM.

For assay [11], the target named is T4, Inhibitor of nuclear factor kappa-B kinase subunit epsilon (Homo sapiens). The note with it: at 1 µM.
The target of assay [12] is T5, Serine/threonine-protein kinase Nek1 (Homo sapiens) (UniProt Q96PY6).
T5 sequence (whole entry): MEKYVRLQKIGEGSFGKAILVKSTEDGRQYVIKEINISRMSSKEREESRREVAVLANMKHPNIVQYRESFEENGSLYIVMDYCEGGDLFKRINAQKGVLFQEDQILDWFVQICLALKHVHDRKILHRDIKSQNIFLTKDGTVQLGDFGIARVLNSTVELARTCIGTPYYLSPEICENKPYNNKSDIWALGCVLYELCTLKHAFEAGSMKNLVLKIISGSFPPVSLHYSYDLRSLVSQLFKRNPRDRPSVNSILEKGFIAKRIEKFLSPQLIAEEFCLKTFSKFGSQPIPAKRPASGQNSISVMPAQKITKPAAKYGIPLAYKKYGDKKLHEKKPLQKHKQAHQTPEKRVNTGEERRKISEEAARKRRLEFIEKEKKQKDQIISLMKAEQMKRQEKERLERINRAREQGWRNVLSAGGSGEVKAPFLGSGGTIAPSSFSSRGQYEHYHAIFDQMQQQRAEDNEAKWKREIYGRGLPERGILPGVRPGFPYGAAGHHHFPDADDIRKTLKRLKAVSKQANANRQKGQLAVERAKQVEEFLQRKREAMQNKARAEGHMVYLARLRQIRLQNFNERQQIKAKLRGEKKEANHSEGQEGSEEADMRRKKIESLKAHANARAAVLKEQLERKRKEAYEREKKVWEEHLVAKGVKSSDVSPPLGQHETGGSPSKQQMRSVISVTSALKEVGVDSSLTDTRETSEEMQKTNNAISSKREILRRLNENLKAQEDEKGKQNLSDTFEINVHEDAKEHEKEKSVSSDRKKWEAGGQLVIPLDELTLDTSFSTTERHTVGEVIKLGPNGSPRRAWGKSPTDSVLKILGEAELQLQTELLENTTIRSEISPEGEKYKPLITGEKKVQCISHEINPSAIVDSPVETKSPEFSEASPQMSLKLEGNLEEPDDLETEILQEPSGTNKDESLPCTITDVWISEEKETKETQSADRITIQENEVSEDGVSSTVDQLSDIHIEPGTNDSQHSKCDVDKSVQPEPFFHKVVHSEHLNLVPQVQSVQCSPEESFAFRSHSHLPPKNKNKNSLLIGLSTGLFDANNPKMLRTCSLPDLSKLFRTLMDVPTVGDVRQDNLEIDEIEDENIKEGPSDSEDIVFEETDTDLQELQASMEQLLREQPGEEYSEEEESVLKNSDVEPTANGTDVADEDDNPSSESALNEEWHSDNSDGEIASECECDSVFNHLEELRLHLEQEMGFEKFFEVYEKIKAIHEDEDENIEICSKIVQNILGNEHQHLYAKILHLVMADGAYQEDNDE
The note with it: at 0.1 µM.

Assay [13] addresses T5, Serine/threonine-protein kinase Nek1 (Homo sapiens). The note with it: at 1 µM.
Assay [14] deals with T6, Serine/threonine-protein kinase Nek2 (Homo sapiens) (UniProt P51955).
T6 sequence (whole entry): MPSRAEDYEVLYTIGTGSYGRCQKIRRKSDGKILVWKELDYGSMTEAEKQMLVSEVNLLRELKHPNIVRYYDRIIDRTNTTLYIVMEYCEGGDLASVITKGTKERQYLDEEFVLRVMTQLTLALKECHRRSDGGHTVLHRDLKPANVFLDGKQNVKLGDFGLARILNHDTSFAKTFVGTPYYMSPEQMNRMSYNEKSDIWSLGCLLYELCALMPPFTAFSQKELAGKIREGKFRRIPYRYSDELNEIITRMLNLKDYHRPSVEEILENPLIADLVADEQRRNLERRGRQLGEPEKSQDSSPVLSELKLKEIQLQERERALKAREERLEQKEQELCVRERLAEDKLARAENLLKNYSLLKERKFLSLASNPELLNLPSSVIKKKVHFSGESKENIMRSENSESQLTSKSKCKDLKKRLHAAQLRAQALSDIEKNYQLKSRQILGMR
The note with it: at 0.1 µM.

Assay [15] has as its target T6, Serine/threonine-protein kinase Nek2 (Homo sapiens). The note with it: at 1 µM.
Assay [16] concerns the target Serine/threonine-protein kinase Nek6 (Homo sapiens) (UniProt Q9HC98). The note with it: at 0.1 µM.
Assay [17] has the same target. The note with it: at 1 µM.
Assay [18] concerns the target Serine/threonine-protein kinase Nek7 (Homo sapiens) (UniProt Q8TDX7). The note with it: at 0.1 µM.
Assay [19] has the same target. The note with it: at 1 µM.
Assay [20] addresses T7, Serine/threonine-protein kinase Nek9 (Homo sapiens) (UniProt Q8TD19).
T7 sequence (whole entry): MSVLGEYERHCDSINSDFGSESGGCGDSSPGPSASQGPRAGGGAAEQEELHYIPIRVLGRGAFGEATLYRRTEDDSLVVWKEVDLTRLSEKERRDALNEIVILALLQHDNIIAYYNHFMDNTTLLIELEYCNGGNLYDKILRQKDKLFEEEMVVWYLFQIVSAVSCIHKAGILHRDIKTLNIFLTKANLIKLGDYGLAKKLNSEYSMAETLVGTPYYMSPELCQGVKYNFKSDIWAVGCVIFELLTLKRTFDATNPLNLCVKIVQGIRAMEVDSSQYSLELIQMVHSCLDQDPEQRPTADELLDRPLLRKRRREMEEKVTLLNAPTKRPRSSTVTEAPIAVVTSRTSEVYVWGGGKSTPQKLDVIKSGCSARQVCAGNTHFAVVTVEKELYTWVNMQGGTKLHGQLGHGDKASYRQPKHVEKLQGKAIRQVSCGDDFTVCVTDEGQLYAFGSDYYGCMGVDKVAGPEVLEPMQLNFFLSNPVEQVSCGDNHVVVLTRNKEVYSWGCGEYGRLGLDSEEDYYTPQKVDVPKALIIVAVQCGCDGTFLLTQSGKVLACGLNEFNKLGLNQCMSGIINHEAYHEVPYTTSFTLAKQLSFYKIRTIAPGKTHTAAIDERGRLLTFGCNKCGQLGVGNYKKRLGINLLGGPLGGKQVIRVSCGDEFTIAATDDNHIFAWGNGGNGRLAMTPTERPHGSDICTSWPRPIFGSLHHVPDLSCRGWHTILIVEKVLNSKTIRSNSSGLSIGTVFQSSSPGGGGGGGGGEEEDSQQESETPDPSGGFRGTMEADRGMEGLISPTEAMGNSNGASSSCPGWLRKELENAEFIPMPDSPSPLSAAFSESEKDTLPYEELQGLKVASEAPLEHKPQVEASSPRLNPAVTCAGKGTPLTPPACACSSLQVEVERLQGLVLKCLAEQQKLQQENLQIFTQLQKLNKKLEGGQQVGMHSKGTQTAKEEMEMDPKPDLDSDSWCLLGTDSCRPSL
The note with it: at 0.1 µM.

Chain of Serine/threonine-protein kinase Nek7 (Homo sapiens) (Q8TDX7 whole entry, looked up): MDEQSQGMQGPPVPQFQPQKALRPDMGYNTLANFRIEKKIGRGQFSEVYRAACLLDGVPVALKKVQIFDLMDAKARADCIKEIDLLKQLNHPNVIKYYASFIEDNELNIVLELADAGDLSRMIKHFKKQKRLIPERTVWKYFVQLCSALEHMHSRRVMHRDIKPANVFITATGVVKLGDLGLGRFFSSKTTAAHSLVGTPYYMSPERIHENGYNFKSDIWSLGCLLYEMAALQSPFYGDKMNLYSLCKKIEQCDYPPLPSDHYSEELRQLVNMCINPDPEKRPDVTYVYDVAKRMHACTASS
Chain of Serine/threonine-protein kinase Nek6 (Homo sapiens) (Q9HC98 whole entry): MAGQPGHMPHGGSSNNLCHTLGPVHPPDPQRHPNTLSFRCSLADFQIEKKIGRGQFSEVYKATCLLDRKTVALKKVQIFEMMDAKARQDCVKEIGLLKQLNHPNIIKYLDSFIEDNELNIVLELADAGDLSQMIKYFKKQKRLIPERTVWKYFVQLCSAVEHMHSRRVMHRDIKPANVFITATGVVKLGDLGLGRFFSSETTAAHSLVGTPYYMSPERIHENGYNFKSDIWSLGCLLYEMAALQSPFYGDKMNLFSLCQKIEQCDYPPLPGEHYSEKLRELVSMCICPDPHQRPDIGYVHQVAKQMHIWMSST
Chain of Sphingosine kinase 1 (Homo sapiens) (Q9NYA1 whole entry): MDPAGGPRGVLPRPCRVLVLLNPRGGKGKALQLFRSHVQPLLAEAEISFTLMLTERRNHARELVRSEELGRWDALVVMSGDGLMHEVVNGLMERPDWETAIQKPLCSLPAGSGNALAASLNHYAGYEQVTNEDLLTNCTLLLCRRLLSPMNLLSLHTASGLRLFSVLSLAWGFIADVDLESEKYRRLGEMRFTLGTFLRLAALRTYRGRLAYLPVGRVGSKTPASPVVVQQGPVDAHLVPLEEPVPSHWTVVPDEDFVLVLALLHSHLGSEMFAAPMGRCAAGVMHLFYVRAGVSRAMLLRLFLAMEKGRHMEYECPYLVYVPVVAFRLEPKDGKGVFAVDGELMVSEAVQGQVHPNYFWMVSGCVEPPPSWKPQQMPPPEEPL

What is called inhibition is the change of the read-out against control, counted positive when it falls. As for `COc1cccc(-n2ncc3c(N/N=C/c4ccncc4)ncnc32)c1`, the inhibition in assay [1] is -2.79%; in assay [2] it was -0.91%; in assay [3] it was -0.32%; in [4] it was 18.2%; in assay [5] it was 59.7%; in assay [6] it was 1.55%. The inhibition in assay [7] is 1.71%; in [8], 4.82%; in assay [9], 4.07%; in assay [10], 5.23%; in assay [11], 9.13%; in assay [12], 3.6%. In addition, the inhibition was determined as 12.5% in assay [13]; 5.11% in [14]; 5.47% in assay [15]; 4.03% in assay [16]; 3.93% in assay [17]; 2.45% in [18]. Besides, the inhibition in assay [19] stood at 3.46%; in [20], 7.16%.
